The record followed here is PubChem BioAssay (NCI).

Some test systems named below: HCT-15 colon; HT29 colon; SNB-75 CNS; SNB-19 CNS; U251 CNS; PC-3 prostate; SK-MEL-5 melanoma; UACC-62 melanoma; LOX IMVI melanoma; SK-MEL-28 melanoma; SN12C renal; UO-31 renal; TK-10 renal; ACHN renal; CAKI-1 renal; A498 renal; CCRF-CEM leukemia; MOLT-4 leukemia; SK-MEL-2 melanoma; EKVX NSCLC.
Common to all, as to experiment: NCI-60 one-dose screen, 48 h (100 = growth as untreated, 0 = no growth, -100 = all killed)
Holding throughout (conditions): 10 µM unless noted

Compounds without any hit were thinned out: in the full panel of roughly 83,000, 20% have a hit.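 The endpoint reported here, percent growth, reads 100 for growth as untreated, 0 for no net growth and -100 for all cells dead.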 Values without a mark were called inactive. The source made the active and inactive calls. How the source made its calls: active means growth percent below 10; inactive means the rest.

For the compound `CN(C)CC(=O)Nc1ccc(Cn2nnc3c2C(=O)c2nnn(Cc4ccc(NC(=O)CN(C)C)cc4)c2C3=O)cc1`, the growth in the test with HCT-15 colon was 1.94% (active); in the test with HT29 colon, -52.5% (active); in the test with SNB-75 CNS, -92.8% (active); in the test with SNB-19 CNS it was -75.1% (active); with U251 CNS it was -82.1% (active); in the test on PC-3 prostate it was 1.37% (active). In addition, the growth with SK-MEL-5 melanoma was -95% (active); with UACC-62 melanoma, -66.1% (active); with LOX IMVI melanoma, -30.6% (active); in the test on SK-MEL-28 melanoma, -47.5% (active); with SN12C renal, -47.3% (active); with UO-31 renal, -20.6% (active). The growth was -14.2% (active) in the test with TK-10 renal; -15.9% (active) in the test with ACHN renal; 41.9% in the test with CAKI-1 renal; -91.3% (active) in the test with A498 renal; -32.9% (active) in the test with CCRF-CEM leukemia.

With `CC(=O)N1CC(Nc2ccc(OC(F)(F)F)cc2)=CC1=O`, the growth in the test with HCT-15 colon was 30.8%; with HT29 colon it was 7.79% (active); with SNB-75 CNS it was 9.15% (active); in the test on SNB-19 CNS, 42.3%; in the test with U251 CNS, 28.6%; in the test on PC-3 prostate it was 30.6%. Besides, the growth in the test with SK-MEL-5 melanoma was 21.2%; in the test with UACC-62 melanoma it was 39.1%; in the test with LOX IMVI melanoma it was 43.7%; in the test on SK-MEL-28 melanoma, 56.5%; in the test with SN12C renal it was 56.7%; in the test with UO-31 renal, 65.7%. The growth in the test on TK-10 renal was 51.9%; with ACHN renal, 53.4%; with CAKI-1 renal it was 30%; in the test on CCRF-CEM leukemia, 11%; in the test on MOLT-4 leukemia it was 27.1%.

For the compound `O=C1CC(c2nc3ccccc3[nH]2)CN1C1CCCCC1` (stereo not drawn), the growth in the test with HCT-15 colon is 105%; in the test with HT29 colon it was 102%; in the test with SNB-75 CNS, 90.1%; in the test with SNB-19 CNS, 110%; in the test on U251 CNS, 99.7%; with PC-3 prostate, 93.3%. Also, the growth in the test with SK-MEL-5 melanoma was 101%; with UACC-62 melanoma, 104%; in the test with LOX IMVI melanoma, 93.9%; with SK-MEL-28 melanoma, 112%; in the test on SN12C renal it was 108%; with UO-31 renal, 78.4%. The growth is 99.6% with TK-10 renal; 106% in the test on ACHN renal; 94.2% in the test on CAKI-1 renal; 79.7% in the test with A498 renal; 111% in the test with CCRF-CEM leukemia; 102% in the test with MOLT-4 leukemia.

With `Cn1cc(-c2ccc(-c3cn(C)c4ncccc34)[nH]2)c2cccnc21`, the growth was 50.4% in the test on HCT-15 colon; 97.6% in the test with HT29 colon; 59.7% in the test on SNB-75 CNS; 76% with SNB-19 CNS; -44.1% (active) in the test with U251 CNS; -29.9% (active) with PC-3 prostate. The growth with SK-MEL-5 melanoma was 9.47% (active); in the test with UACC-62 melanoma, -4.05% (active); in the test on LOX IMVI melanoma, 21.8%; with SK-MEL-28 melanoma, 84.8%; in the test on SN12C renal, 75.6%; in the test on UO-31 renal, -81.3% (active). In addition, the growth was -30% (active) with TK-10 renal; 4.29% (active) in the test with ACHN renal; 54.6% with CAKI-1 renal; 83.3% in the test with A498 renal; 28.3% in the test with CCRF-CEM leukemia.

`CC(C)(C)c1nn(-c2ccccc2)c2c1CC1(CN2Cc2ccc3c(c2)OCO3)C(=O)c2ccccc2C1=O`: the growth was 105% in the test on HCT-15 colon; 103% with HT29 colon; 120% in the test with SNB-75 CNS; 111% with SNB-19 CNS; 105% in the test on U251 CNS; 91.8% in the test on PC-3 prostate. The growth in the test with SK-MEL-5 melanoma is 99.2%; in the test on UACC-62 melanoma, 92.3%; with SK-MEL-28 melanoma it was 116%; in the test on SK-MEL-2 melanoma it was 115%; with EKVX NSCLC it was 119%; with SN12C renal, 96.5%. Besides, the growth with UO-31 renal is 104%; in the test on ACHN renal, 89.9%; with CAKI-1 renal, 98.9%; with A498 renal it was 106%; with CCRF-CEM leukemia it was 85.2%; in the test on MOLT-4 leukemia, 80.3%.

In the case of `O=C(CCCCN1CCOCC1)Nc1ccc(Cn2nnc3c2C(=O)c2nnn(Cc4ccc(NC(=O)CCCCN5CCOCC5)cc4)c2C3=O)cc1`, the growth in the test with HCT-15 colon was -37% (active); in the test with HT29 colon it was -28.6% (active); in the test with SNB-75 CNS, -92.3% (active); in the test on SNB-19 CNS, -86.2% (active); with U251 CNS it was -85.2% (active); in the test on PC-3 prostate, 0.413% (active). In addition, the growth in the test with SK-MEL-5 melanoma was -95.8% (active); in the test on UACC-62 melanoma, -80% (active); in the test with LOX IMVI melanoma, -23.2% (active); in the test on SK-MEL-28 melanoma, -54.9% (active); in the test on SN12C renal, -46.6% (active); in the test on UO-31 renal it was 10.5%. In addition, the growth in the test on TK-10 renal is 13.6%; in the test with ACHN renal, -4.59% (active); in the test with CAKI-1 renal it was 7.17% (active); in the test on A498 renal, -91.1% (active); in the test with CCRF-CEM leukemia, -1.29% (active); in the test on MOLT-4 leukemia, -37.3% (active).

Take `O=C1CC(c2nc3ccccc3s2)CN1C1CCCCC1` (stereo not drawn): the growth is 99.7% in the test on HCT-15 colon; 95.4% in the test with HT29 colon; 83.7% with SNB-75 CNS; 105% in the test with SNB-19 CNS; 94.5% in the test on U251 CNS; 90.1% in the test with PC-3 prostate. The growth in the test with SK-MEL-5 melanoma is 96.3%; in the test on UACC-62 melanoma, 93.9%; in the test on LOX IMVI melanoma, 93%; in the test on SK-MEL-28 melanoma, 101%; with SN12C renal, 93.5%; with UO-31 renal, 70.5%. In addition, the growth with TK-10 renal was 121%; in the test on ACHN renal it was 98.5%; in the test with CAKI-1 renal it was 89.1%; with A498 renal, 73.2%; in the test with CCRF-CEM leukemia, 100%; in the test on MOLT-4 leukemia, 90.9%.

Regarding `CC1=C(NCCN2CCCC2)C(=O)c2c(OCc3ccc(C(F)(F)F)cc3)cccc2C1=O`, the growth in the test on HCT-15 colon was 70.9%; with HT29 colon, 42.4%; in the test on SNB-75 CNS, 82.1%; in the test on SNB-19 CNS, 95.3%; with U251 CNS, 69.9%; in the test with PC-3 prostate, 47.4%. In addition, the growth in the test with SK-MEL-5 melanoma was 85.2%; with UACC-62 melanoma it was 99.9%; with LOX IMVI melanoma, 68.4%; in the test with SK-MEL-28 melanoma it was 54.6%; with SN12C renal, 86.1%; in the test with UO-31 renal it was 62.1%. The growth in the test on TK-10 renal is 91.8%; in the test with ACHN renal it was 92.6%; in the test with CAKI-1 renal, 59.9%; in the test on CCRF-CEM leukemia it was 1.19% (active); with MOLT-4 leukemia, 12.2%.

On to `O=C(CCCN1CCOCC1)Nc1ccc(Cn2nnc3c2C(=O)c2nnn(Cc4ccc(NC(=O)CCCN5CCOCC5)cc4)c2C3=O)cc1`, for which the growth in the test with HCT-15 colon was 95.8%; in the test with HT29 colon it was 1.66% (active); in the test on SNB-75 CNS it was -87.9% (active); in the test on SNB-19 CNS, 59.5%; in the test on U251 CNS, 18.2%; with PC-3 prostate, 55.5%. Further, the growth in the test with SK-MEL-5 melanoma is 17.1%; with UACC-62 melanoma, 51.5%; in the test with LOX IMVI melanoma, -5.71% (active); with SK-MEL-28 melanoma it was 37.3%; in the test on SN12C renal it was -40.7% (active); in the test on UO-31 renal, 103%. The growth was 116% in the test on TK-10 renal; 97.9% with ACHN renal; 88.6% in the test with CAKI-1 renal; 102% in the test with A498 renal; -3.08% (active) with CCRF-CEM leukemia; -21.5% (active) with MOLT-4 leukemia.
